Most compounds without a hit are left out; they make up all but 19% or so of the library.
HT1080 IDH1KD tx: toxicity to HT-1080 IDH1 knockdown cells (counter line) | 2% of 360,000 active | AID 686971 | Potency, µM (series often up to 46.1 µM), inactives show at the top dose activity, negative = toxicity, usual class: cytotoxic | HT-1080 IDH1 knockdown viability, ATP luminescence, 48 h;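 also: 0% = DMSO wells and -100% = cell-free medium wells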
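Cytotoxicity counter-line: IDH1KD HT-1080, 48 h, CellTiter-Glo. Curves classed by r2, magnitude and activity.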
KB-3-1 cytotox: kills parental KB-3-1 adenocarcinoma cells. KB-3-1 viability, CellTiter-Glo ATP luminescence, 72 h. AID 1347075. Potency, µM (highest dose often 46.1 µM), usual class: cytotoxic. 1.4% of 400,000 active; also: nearly all actives have a fitted effect of over 60% in size
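Using CellTiter-Glo luminescence, growth of non-resistant KB-3-1 adenocarcinoma cells is assessed 72 h after pin-tool compound addition at 37 °C. Normalized responses across the concentration series yield fitted curves.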
TDP1 cell CPT: growth inhibition of DT40 Tdp1-/-;hTDP1 cells with camptothecin (screen for TDP1 inhibitors); 12% of 420,000 active; chicken DT40 Tdp1-/-;hTDP1 cells + 20 nM CPT, ATP luminescence, 48 h; Potency, µM (doses to about 46.2 µM), without a hit: at the top dose activity change, negative = growth inhibition, usual class: inhibitors; AID 686979; also: nearly all actives have a fitted effect of over 55% in size
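Chicken DT40 Tdp1-/- cells stably complemented with human TDP1 were seeded at 400 cells/well in medium containing 20 nM camptothecin, exposed to pin-transferred compounds, and grown at 37 °C for at least 48 hr. Viability was read as ATP luminescence.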
HT1080NT lethal: kills 2HG-producing HT-1080-NT fibrosarcoma cells. HT-1080-NT fibrosarcoma viability, CellTiter-Glo ATP luminescence, 48 h. Potency, µM (series often up to 46.1 µM), for inactives: at the top dose activity, negative = less viability, usual class: cytotoxic. 1.6% of 360,000 active;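 also: NT is the 2HG producing partner of a matched IDH1 knockdown line; 0% = DMSO-treated cells and -100% = media-only wells without cells; nearly all actives have a fitted effect of over 55% in size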
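Luminescent CellTiter-Glo readout after 48 hours of compound exposure at 37 degrees C defined viability of HT-1080-NT cells. Activity was normalized to DMSO wells and cell-free media wells; concentration-response curves were fitted and assigned curve classes.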
KB-V1 cytotox: KB-V1 MDR subline cytotoxicity; AID 1347076; KB-V1 MDR cells viability, CellTiter-Glo, 72 h; 3.4% of 400,000 active; Potency, µM (doses to about 46.1 µM), usual class: cytotoxic; also: nearly all actives have a fitted effect of over 60% in size
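KB-V1 cells (P-gp-expressing MDR subline of KB-3-1) in phenol-red-free DMEM with 10% FBS were exposed to library compounds over a concentration series for 72 h at 37 degrees C. Viability read by CellTiter-Glo luminescence; concentration-effect curves fitted after normalization.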
DT40 TDP1 no CPT: qHTS for Inhibitors of human tyrosyl-DNA phosphodiesterase 1 (TDP1): qHTS in cells in absence of CPT; DT40 Tdp1-/- hTDP1 cells, no CPT, ATP luminescence, 48 h; Potency, µM (titrated, usually from 46.2 µM), for the others: top-dose activity change, negative = growth inhibition, usual class: inhibitors; 15% of 420,000 active; AID 686978, 2013; also: nearly all actives have a fitted effect of over 55% in size
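Camptothecin absent (DMSO only). Human TDP1-complemented DT40 knockout cells, 400 cells/well, 37 °C for minimum 48 hr; ATP measured via CellTiter-Glo, 30 min dark incubation, luminescence.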
An asterisk follows results filed as active; i = inactive; ? = inconclusive; · = not tested or not shown. Calls follow the shape of the dose curve; as a rule, active = well fitted curve in the direction sought with a large enough effect; inconclusive = small, poorly fitted or top-dose-only effect, or another doubt; inactive = no such curve, though single readings can be large; an effect the other way counts as inactive or inconclusive. Unless noted, % is scaled to controls: 0 for no effect and ±100 for the full control effect; potency is read from the fitted curve at half-maximal effect.

SMILES	HT1080 IDH1KD tx	KB-3-1 cytotox	TDP1 cell CPT	HT1080NT lethal	KB-V1 cytotox	DT40 TDP1 no CPT
CSC1=C(C#N)C(c2ccc3c(c2)OCO3)C2=C(CCCC2=O)N1 (configuration not stated)	-7%	i	?	-6%	i	-22%
O=[N+]([O-])c1ccc(-n2nnnc2-c2ccccc2)c([N+](=O)[O-])c1	?	i	3.7µM*	?	18µM*	2.9µM*
CCCNc1ncnc2onc(C)c12	-5%	i	-21%	-4%	i	?
CCN(CC)S(=O)(=O)c1ccc(N2CCOCC2)c(NC(=O)c2ccc(NC(C)=O)cc2)c1	-2%	i	-26%	0%	i	19%
CC(C)c1ccc(NC(=S)NCc2cccs2)cc1	?	i	-24%	11µM*	23µM*	-8%
COCCOC(=O)C1=C(C)N(Cc2ccccc2)C(=O)NC1c1ccc(OC)cc1 (configuration not stated)	-10%	i	-26%	-17%	13µM*	?
CC1(C(=O)O)CCCN1C(=O)c1ccccc1OC(F)(F)F (configuration not stated)	6%	i	-19%	15%	i	-6%
Cc1ccc(-c2noc(-c3cccnc3N(C)Cc3ccc(Cl)cc3)n2)cc1	·	i	-18%	·	i	-17%
COc1ccc(-c2cnc(C)o2)cc1S(=O)(=O)Nc1ccc(C)c(F)c1	·	5.8µM*	2.6µM*	·	5.8µM*	2.6µM*
CC(Sc1nncs1)C(=O)Nc1ccc2c(c1)OCCO2 (configuration not stated)	8%	i	-1%	19%	i	-3%
Cc1ccc(C)c2c(/C=C/c3ccc(N(C)C)cc3)ccnc12	·	?	?	·	i	?
Oc1ccc(/C=N/NC(=S)NC2CC3CCC2C3)cc1 (configuration not stated)	-22%	i	?	?	i	?
CC12C=CC(=O)C=C1CCC1C2C(O)CC2(C)C1CCC2(O)C(=O)CO (configuration not stated)	16%	i	-29%	?	i	-24%
C[N+]1(CC(=O)c2ccc(O)c(O)c2)CCOCC1	·	i	?	·	i	-17%
CCOC(=O)c1ccc(-c2c(C(=O)OCC)oc3cc(O)c(CC)cc3c2=O)o1	-4%	i	15µM*	4%	i	12µM*
CC(C)Oc1cccc(C(=O)C2CCCN(S(C)(=O)=O)C2)c1 (configuration not stated)	-1%	i	-5%	-1%	?	-20%
O=C(N/N=C/C1CC=CCC1)c1ccc(O)cc1O (configuration not stated)	1%	i	11%	10%	i	10%
Oc1[nH]c2ccc(Br)cc2c1N=NC(=S)Nc1ccc(F)cc1	?	?	1.3µM*	?	?	2.9µM*
COc1ccc(-c2nc3n(n2)C(c2ccccc2F)C(C(=O)Nc2cccnc2)=C(C)N3)cc1OC (configuration not stated)	·	i	?	·	i	-92%
CCC(C)(C)NC(=O)C(c1cccn1C)N(C(=O)Cn1nnc2ccccc21)c1ccccc1OC (configuration not stated)	6%	i	?	0%	i	?
COc1ccc2nc(SCC(=O)NCc3ccc(S(N)(=O)=O)cc3)[nH]c2c1	16%	i	-20%	1%	i	-27%
CCCC1OC23CCCCC2C(C#N)(C(=N)O3)C1(C#N)C#N (configuration not stated)	2%	i	7.3µM*	9%	i	16µM*
c1nc(NCC2CCCO2)c2[nH]cnc2n1 (configuration not stated)	-5%	i	-16%	1%	i	-14%
Cc1cc(O)c2c(CN3CCN(Cc4ccccc4)CC3)cc(=O)oc2c1	-10%	i	?	-1%	i	15µM*
COc1ccc(S(=O)(=O)NCCSc2nnnn2-c2ccccc2)cc1OC	·	i	16µM*	·	i	23µM*
